# Source: PubChem BioAssay
# Most compounds without a hit are left out; they make up all but 1.3% or so of the library.
# Tb PGK inh: T. brucei PGK inhibition. P07378. PGK/GAPDH coupled, Kinase-Glo luminescence, 60 min. Potency, µM (highest dose often 57.5 µM), for inactives: at the highest dose activity change, negative = inhibition, most hits filed as inhibitors. hit rate 0.043% among 380,000; note: potency is the fitted concentration of half-maximal effect; % is set by controls: 0 for no effect and ±100 for the full control effect; nearly all actives have a fitted effect of over 60% in size
# Target sequence (P07378 whole entry, looked up): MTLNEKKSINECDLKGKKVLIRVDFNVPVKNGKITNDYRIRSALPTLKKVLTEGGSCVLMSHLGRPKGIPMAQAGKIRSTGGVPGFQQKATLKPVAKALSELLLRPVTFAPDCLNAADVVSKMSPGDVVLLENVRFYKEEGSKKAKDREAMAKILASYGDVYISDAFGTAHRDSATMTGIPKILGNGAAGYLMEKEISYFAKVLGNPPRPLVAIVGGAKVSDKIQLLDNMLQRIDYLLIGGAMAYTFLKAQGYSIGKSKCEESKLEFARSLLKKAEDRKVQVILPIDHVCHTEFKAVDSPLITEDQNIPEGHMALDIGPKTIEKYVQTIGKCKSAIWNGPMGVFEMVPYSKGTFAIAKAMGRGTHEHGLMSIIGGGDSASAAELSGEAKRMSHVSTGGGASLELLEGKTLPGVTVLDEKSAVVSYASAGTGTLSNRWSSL
#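 Recombinant glycosomal PGK reaction used 1,3-bisphosphoglycerate generated in-well by GAPDH (100nM final) in 100mM TEA pH 7.6, 5mM MgCl2, 0.01% Tween-20. After 60 minutes at room temperature, ATP was read by Kinase-Glo Plus luminescence end-point.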
# Glioma ERSR ind: ER stress response induction in glioma | U87-MG GRP78 promoter luciferase reporter, 16 h | Potency, µM, for inactives: at the highest dose activation, hits mostly activators | hit rate 0.02% among 420,000; note: potency is the fitted concentration of half-maximal effect; series mostly up to about 76 µM; % of control where 0% means no effect; nearly all actives have a fitted effect of over 35% in size
#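 ERSR induction read as luciferase luminescence (Bright-Glo, 10 min at room temperature) in stably transfected human U87-MG glioma cells exposed to compounds for 16 h, using GRP78 as sensor.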
# PI5P4Ka inh: inhibitors of human PI5P4K alpha. PI5P4Kalpha enzyme, ADP-Glo luminescence, 60 min; active compounds read low. hit rate 1.2% among 330,000. max response, %; active = max response of -50% or lower; inconclusive = between -30% and -50%; inactive = -30% or higher; note: value at the top dose of about 77 µM; % is set by controls: 0 for no effect and ±100 for the full control effect
#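 Enzyme plus substrate dispensed, test compounds pinned in, then ATP (5 microM final) added. After 60 min at RT, ADP-Glo reagent 1 for 45 min and reagent 2 for 30 min preceded luminescence imaging.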
# FEN1 inh: blocks human flap endonuclease 1. Recombinant FEN1 flap cleavage, fluorescence, 15 min. Potency, µM (doses to about 114 µM), for the others: at the top dose activity change, negative = inhibition, hits mostly inhibitors. hit rate 0.35% among 390,000. AID 588795; note: potency is the fitted concentration of half-maximal effect; % is set by controls: 0 for no effect and ±100 for the full control effect; nearly all actives have a fitted effect of over 65% in size
#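 FEN1 at 10 nM, compound pretreatment for 15 min (room temperature), 50 nM final substrate to initiate; endpoint reads at 0 and 15 min; DMSO-only plates used as vehicle background.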
# WRN helicase inh: blocks human WRN helicase. Potency, µM (highest dose often 114 µM), for the others: at the highest dose activity change, negative = inhibition, usual class: inhibitors. hit rate 0.46% among 360,000. WRN helicase unwinding, fluorescent forked duplex, kinetic. AID 651768. Q14191; note: potency is the fitted concentration of half-maximal effect; % is set by controls: 0 for no effect and ±100 for the full control effect; nearly all actives have a fitted effect of over 55% in size
#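 Enzyme (20 nM final) and test compound sit together 15 min at room temperature before substrate addition. Substrate is a single-forked duplex oligonucleotide (100 nM) labelled with fluorophore and quencher, with 2 mM ATP; helicase unwinding raises red fluorescence, read kinetically.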
# Pin1 inh: blocks the human prolyl isomerase Pin1; Q13526; Pin1 FP peptide displacement, HiFluor488, 10 min; Potency, µM (top dose mostly 115 µM), without a hit: top-dose activity, negative = inhibition, actives largely listed as inhibitors; hit rate 0.009% among 390,000; active = well fitted inhibition curve with a large enough effect in the polarisation, with a control signal flat, not every such curve was filed as active; inconclusive = small, poorly fitted or top-dose-only effect, or effect the other way, or a change in a side signal; inactive = no such curve, though single readings can be large or run the other way; the % refers to the polarisation; note: potency is the fitted concentration of half-maximal effect; % is set by controls: 0 for no effect and ±100 for the full control effect
# Target sequence (Q13526 whole entry, looked up): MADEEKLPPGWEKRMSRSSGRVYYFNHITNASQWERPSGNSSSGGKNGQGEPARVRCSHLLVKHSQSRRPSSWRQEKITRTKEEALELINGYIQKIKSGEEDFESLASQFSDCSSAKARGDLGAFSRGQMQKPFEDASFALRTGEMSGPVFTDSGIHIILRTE
# An asterisk follows results filed as active; i = inactive; ? = inconclusive; / = not tested or not shown; [ ] = dose if it differs, or a comment. Unless noted, calls come from the whole dose curve; as a rule, active = well fitted curve in the direction sought with a large enough effect; inconclusive = small, poorly fitted or top-dose-only effect, or another doubt; inactive = no such curve, though single readings can be large; an effect the other way counts as inactive or inconclusive.
SMILES,Tb PGK inh,Glioma ERSR ind,PI5P4Ka inh,FEN1 inh,WRN helicase inh,Pin1 inh
Cc1cc(C)cc(N2CC(O)=C(c3nc4ccccc4c(=O)[nH]3)C2=N)c1,1%,-2%,8,?,50µM*,113%
COC(=O)C1=C(C)NC(C)=C(C(=O)O[C@H]2CCN(Cc3ccccc3)C2)C1c1cccc([N+](=O)[O-])c1 (stereo not given in full),/,-5%,/,/,/,/
CCSc1nnc(C(C)NC(=O)c2ccc(OC)cc2)n1C (stereo not given),/,-2%,/,/,/,/
O=C(N/N=C/c1ccc(O)c(O)c1O)/C(=C/c1ccc([N+](=O)[O-])cc1)NC(=O)c1ccccc1,-5%,-4%,-86*,?,40µM*,?
Cc1cc(Cl)ccc1N=c1ssnc1Cl,6%,-4%,-53*,1%,50µM*,-6%
N#CC(=C=[N-])C1=C(C#N)C(c2ccccc2F)C([n+]2ccccc2)C(O)(C2CC2)N1 (stereo not given),-6%,-4%,/,1%,-12%,7%
COc1ccc(C2Nc3ccccc3C(=O)N2Cc2ccccc2)cc1OCc1ccc(NC(C)=O)cc1 (stereo not given),/,/,/,/,/,24%
O=[N+]([O-])c1cc(Cl)cc(/C=N\Nc2ccccn2)c1O,-8%,-2%,-60*,-2%,-11%,1%
C=CCn1c(SCC(=O)c2ccc(O)c(O)c2)nnc1-c1cccnc1,?,0%,-51*,?,40µM*,?
COCC(=O)Nc1cc(C(=O)N2CCCC2c2nccs2)c2c(c1)nc(-c1ccncc1)n2C (stereo not given),/,-2%,/,/,/,/
N#CC1=C(N)SC(N)=C(C#N)C1c1ccnc2ccccc12,-10%,-2%,-74*,-5%,?,?
O=C(COc1cccc2ccccc12)Nc1cc(Cl)ccc1C(=O)O,-1%,12%,?,-13%,?,-10%
CCC(C)C(N)C1=NC(C(=O)N[C@@H](CC(C)C)C(=O)N[C@H](CCC(=O)[O-])C(=O)N[C@H](C(=O)N[C@H]2CCCCNC(=O)[C@H](CC(N)=O)NC(=O)[C@@H](CC(=O)[O-])NC(=O)[C@H](Cc3cnc[nH]3)NC(=O)[C@@H](Cc3ccccc3)NC(=O)[C@H]([C@@H](C)CC)NC(=O)[C@@H](CCCN)NC2=O)[C@@H](C)CC)CS1.[Zn+2] (stereo not given in full),28µM*,-2%,-4,8.9µM*,-23%,20µM*
COc1ccc(O)c(CN2CCC3(CCC(CNC(=O)C4CCCO4)O3)CC2)c1 (stereo not given),/,-6%,/,/,/,/
COc1ccccc1NC(=O)c1c(NCc2sccc2C)sc2c1CCCCC2,0%,-1%,/,-16%,/,?
Cc1ccc(C(=O)n2ncn(C)c2=S)cc1,-6%,-4%,-63*,-19%,1%,-15%
CC(=O)Nc1ccc(S(=O)(=O)Nc2ccc3c(c2)CCC3)cc1,-8%,-3%,6,-12%,-3%,-10%
Cc1ccc(N=c2ssnc2Cl)cc1,-1%,2%,-66*,-1%,50µM*,-1%
CCCCCCCCCCCCCCCC[n+]1ccc(/C=C/c2c[nH]c3ccccc23)c2ccccc21,/,-8%,/,50µM*,/,/
Cc1ccccc1C(=O)N1CCc2c(cnc(C)c2CNC(=O)CN2CCCCC2)C1,/,-2%,/,/,/,/
COCCN(C)C(=O)c1cnn(-c2nccc(-c3cc(OC)ccc3OC)n2)c1C,/,0%,/,/,/,/
CCn1c(CSc2nnc3ccccn23)nc2cc(C(=O)O)ccc21,-2%,-7%,-8,50µM*,37%[57.1 µM],?
N=C1/C(=C\c2ccc(OC(=O)c3ccco3)cc2)C(=O)N=C2SC=NN12,-6%,5%,?,0%,?,24%
CN=C(c1ccco1)n1c(=S)nc(-c2ccco2)n(C)c1=S,-6%,-1%,-68*,-13%,?,?
Cc1cc(/C=C(\C#N)C(=O)O)c(C)n1CC1CCCO1 (stereo not given),-1%,2%,-72*,?,2%,-1%
SMILES,Tb PGK inh,Glioma ERSR ind,PI5P4Ka inh,FEN1 inh,WRN helicase inh,Pin1 inh
COc1cc(CN2CCc3nnc(C(NS(C)(=O)=O)C(C)C)n3CC2)ccc1F (stereo not given),/,-5%,/,/,/,/
COc1ccc(N2C(=O)[C@@H]3C[C@H]2CN3Cc2ccc3nccnc3c2)cc1Cl,/,-2%,/,/,/,/
CCN(CC)S(=O)(=O)c1ccc(N2CCOCC2)c(NC(=O)c2cccc3ccccc23)c1,-2%,-4%,-1,-6%,-9%,2%
O=C(CNC(=O)c1ccccc1)N[C@@H](C(=O)Nc1cc(C(F)(F)F)ccc1Cl)c1ccccc1,/,/,/,/,/,-13%
Cc1cc2nc(-c3cccc(Cl)c3)c(Cc3cccc(Cl)c3)n2c(C)c1Br,/,/,0,/,-7%,/
Cc1ccc(OCC(=O)Nc2ccc(N3CCN(C(=O)c4ccco4)CC3)cc2)cc1C,0%,-6%,3,0%,-11%,-5%
COc1ccccc1C(=O)COC(=O)c1cnc(C)cn1,-5%,-2%,5,0%,-29%,2%
COc1ccccc1C=C1SC(=S)NC1=O,-8%,0%,-72*,-3%,-23%,?
CCC(=O)Oc1ccc2c(c1)O/C(=C\c1ccco1)C2=O,-1%,5%,-65*,-26%,-24%,?
COC(=O)c1c(OCc2ccccn2)cc(=O)n2c1CCN(Cc1cccc(C(F)(F)F)c1)CC2,/,0%,/,/,/,/
COc1ccc(Cl)cc1-c1n[nH]c(=S)o1,-1%,-1%,-75*,-4%,-10%,1%
CCN(CC)C1CCN(C(=O)c2cnn(-c3nccc(-c4ccco4)n3)c2C(C)C)C1 (stereo not given),/,-4%,/,/,/,/
CCCCc1cc(=O)oc2cc(C)c(CN3CCCC3)c(O)c12,-8%,-3%,/,?,50µM*,?
CCc1sc(/C=C(/C#N)C(N)=S)cc1[N+](=O)[O-],-2%,-6%,-83*,-16%,?,13%
C=CCN=c1scc(-c2ccco2)n1/N=C/c1ccc(O)c(O)c1O,-4%,2%,-73*,?,50µM*,?
Cc1ccc(SSc2cc(C)ccc2N)c(N)c1,-1%,2%,-81*,?,-3%,1%
CCCCCCC[n+]1ccc(/C=C/c2c[nH]c3ccccc23)c2ccccc21,/,-12%,/,25µM*,/,/
COc1cc2c(NC3CCN(C)CC3)nc(N3CCCN(C)CC3)nc2cc1OCCCCCN,/,-3%,/,8.9µM*,/,/
Cc1ccccc1C(=O)NC(CC(C)C)C(=O)OCc1cc(=O)n2cc(Br)ccc2n1 (stereo not given),0%,6%,1,1%,-9%,-2%
Cc1ccc(N=Cc2cc3c(cc2[N+](=O)[O-])OCO3)cc1[N+](=O)[O-],4%,-1%,-65*,-3%,-5%,?
Cc1ccc(-c2[nH]c(=S)[nH]c(=O)c2C#N)cc1,6%,3%,-72*,12%,-7%,4%
CN=c1scc(-c2cccs2)n1/N=C/c1ccc(O)c(O)c1O,-17%,-3%,-75*,35µM*,?,?
